PubChem BioAssay AID2673 (National Center for Advancing Translational Sciences (NCATS), 2010)
Results filed as inconclusive are left out. Entries that show only a call come without a potency. The source made the active and inactive calls. Calls follow the shape of the dose curve; as a rule, active = well fitted activation curve with a large enough effect; inconclusive = small, poorly fitted or top-dose-only effect; inactive = no such curve, though single readings can be large or run the other way.

Assay: qHTS Multiplex Assay to Identify Dual Action Probes in a Cell Model of Huntington: Cytoprotection confirmation (ATP)
Method in brief: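 PC12 cells expressing ecdysone-inducible HTT exon 1 (Q103)-GFP, induced with 100 nM tebufenozide and exposed to compounds; cytoprotection read as cellular ATP by ATPlite luminescence.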

Cn1nnnc1Sc1ncnc2scc(-c3cccc(F)c3)c12
Potency: 14.1 µM (active)

CNCCCN1c2ccccc2CCc2ccccc21
Potency: inactive

COc1ccc2cc3cc(C(=O)N4CCN(c5ccccc5)CC4)oc3nc2c1
Potency: inactive

COc1c(F)c(F)c(C(=O)Nc2ccc3oc(-c4ccncc4)nc3c2)c(F)c1F
Potency: inactive

Cc1nnc2n1N=CC=C(c1ccccc1)S2
Potency: inactive
